Results filed as inconclusive are left out. Unmarked numbers belong to inactive results. Active and inactive are the calls of the source. The call rests on the fitted dose curve; in most records, active means well fitted curve in the direction sought with a large enough effect in the repeat runs; inconclusive means weak or mixed curves; inactive means no such curve, though single readings can be large; an effect the other way counts as inactive or inconclusive.

A short description of test [1]: A CellTox Green Cytotoxicity Assay to monitor cytotoxicity in HEK293 cells - 40 hour (AID 1224871). Further: nearly all actives have a fitted effect of over 45% in size. Summed up: (§1)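 Fluorescence from a DNA-binding dye excluded by viable cells was measured repeatedly in the same HEK293 wells (600 cells/well) during continuous compound exposure at 37 C. Each assay gives one read point: 0, 8, 16, 24, 32 or 40 h.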
A short description of test [2]: qHTS RealTime-Glo MT Cell Viability Assay in HEK293 cells - 16 hour (AID 1224872). Further: nearly all actives have a fitted effect of over 50% in size. Further: potency means the concentration at half of the fitted maximal effect. Summed up: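 Tox21 10K qHTS, HEK293, 600 cells/well, RealTime-Glo reagent co-dispensed with cells; 5 h preincubation, compound by pintool, 37 C, luminescence at 0–40 h.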
On the technique in general: Quantitative high-throughput screening tests each substance at several concentrations.

The nature of test [3]: qHTS RealTime-Glo MT Cell Viability Assay in HepG2 cells - 8 hour (AID 1224873). Further: nearly all actives have a fitted effect of over 55% in size. Summed up:
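HepG2 cells mixed with RealTime-Glo MT reagents (NanoLuc plus cell-permeant prosubstrate) were seeded at 600 cells/well, incubated 5 h at 37 C/5% CO2, then pinned with compounds in DMSO; nonlytic luminescence tracked viability during 40 h treatment.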

Test [4] is described as follows: qHTS RealTime-Glo MT Cell Viability Assay in HEK293 cells - 40 hour (AID 1224874). Further: nearly all actives have a fitted effect of over 50% in size. Further: potency means the concentration at half of the fitted maximal effect. To be noted: RealTime-Glo luminescence; max response: hits give low values. Summed up:
(§2)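 Luminescence, which tracks viable cell number through reduction of the prosubstrate to a NanoLuc substrate, was read over continuous 37 C culture. Cells (600/well) were premixed with reagent and rested 5 h before 23 nL of compound in DMSO was pinned.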

Test [5] in a line: A CellTox Green Cytotoxicity Assay to monitor cytotoxicity in HEK293 cells - 24 hour (AID 1224875). Further: series mostly up to about 77 µM; nearly all actives have a fitted effect of over 45% in size. Summed up:
as §1

A short description of test [6]: A CellTox Green Cytotoxicity Assay to monitor cytotoxicity in HepG2 cells - 16 hour (AID 1224876). Further: nearly all actives have a fitted effect of over 45% in size. Summed up: (§3)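 Real-time cytotoxicity: fluorescence of a cell-impermeant cyanine dye binding DNA of dead HepG2 cells, measured repeatedly (0–40 h) during compound exposure at 37 C. Cells seeded 600/well with reagent, dosed after 5 h.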
The nature of test [7]: qHTS RealTime-Glo MT Cell Viability Assay in HepG2 cells - 32 hour (AID 1224877). Further: nearly all actives have a fitted effect of over 55% in size. The method, boiled down:
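Cells + NanoLuc/prosubstrate dispensed (600 cells/well) → 5 h at 37 C/5% CO2 → compounds in DMSO transferred → 40 h incubation at 37 C, luminescence read at 0, 8, 16, 24, 32, 40 h.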

Test [8] can be described thus: A CellTox Green Cytotoxicity Assay to monitor cytotoxicity in HepG2 cells - 24 hour (AID 1224878). Further: nearly all actives have a fitted effect of over 45% in size. The method, boiled down:
as §3

Test [9] in a line: qHTS RealTime-Glo MT Cell Viability Assay in HEK293 cells - 0 hour (AID 1224880). The method, boiled down:
as §2

A short description of test [10]: A CellTox Green Cytotoxicity Assay to monitor cytotoxicity in HepG2 cells - 40 hour (AID 1224879). Further: nearly all actives have a fitted effect of over 40% in size. Further: potency means the concentration at half of the fitted maximal effect. Summed up: as §3
On the % scale 0 is the no-effect control and ±100 the full control effect.

Take `CCCCCCCCCOC(C)=O`: the Potency result in test [1], in test [2], in test [3], in [5], in test [6] and in [7] was “inactive” each time. Moreover, the Potency entry in test [8] and in test [9] was “inactive” throughout. Further, the max response in [4] is -10.8%.
`CC(C)c1nnc2ccc(-c3ocnc3-c3cc(F)ccc3F)cn12`: the Potency entry in test [1], in test [3], in [5], in test [6], in [7] and in test [8] was “inactive” throughout. In addition, in [9], the Potency entry is “inactive”. Moreover, the Potency is 17.4 µM (active) in [2] and 19.5 µM (active) in test [4].
Regarding `COC(=O)CC(=O)C(C)(C)C`, the Potency result in test [1], in [2], in test [3], in test [5], in test [6] and in [7] was “inactive” each time. Moreover, the Potency entry in test [8], in test [10] and in test [9] was “inactive” throughout.
For `NCC1CCCC(CN)C1` (centres undefined), the Potency entry in test [1], in test [2], in test [3], in test [5], in test [6] and in [7] was “inactive” in each case. In addition, the Potency entry in test [8] and in test [9] was “inactive” throughout. Moreover, the max response in test [4] was -13.1%.
Consider `CC(=O)[C@H]1CC[C@H]2[C@@H]3C=CC4=CC(=O)CC[C@@]4(C)[C@@H]3CC[C@]12C`, for which the Potency entry in [1], in test [2], in test [3], in test [5], in test [6] and in test [7] was “inactive” throughout. Further, the Potency entry in [8] and in test [9] was “inactive” in each case.
As to `COc1ccc(CCC(=O)c2c(O)cc(O[C@@H]3O[C@H](CO)[C@@H](O)[C@H](O)[C@H]3O[C@@H]3O[C@@H](C)[C@H](O)[C@@H](O)[C@H]3O)cc2O)cc1O`, the Potency entry in test [1], in test [2], in [3], in test [5], in test [6] and in [7] was “inactive” throughout. Also, the Potency entry in test [10] and in [9] was “inactive” in each case. In addition, in [4], the max response was 12.3%.
For the compound `NC(=O)Nc1ccc(Cl)cc1`, the Potency entry in test [1], in test [2], in test [3], in test [5] and in test [7] was “inactive” in each case. The max response in [4] is -8.17%.
In the case of `O=C(/C=C/c1ccccc1)OCCCc1ccccc1`, the Potency result in test [1], in test [2], in test [3], in test [5], in test [6] and in [7] was “inactive” each time. The Potency entry in [9] is “inactive”. The max response in [4] was -1.1%.
As for `O=C(CCCN1CCC(O)(c2ccc(Br)cc2)CC1)c1ccc(F)cc1`, the Potency result in test [1], in [3], in test [5] and in test [9] was “inactive” throughout. Also, the Potency is 9.52 µM (active) in test [2], 10.7 µM (active) in test [4] and 23.9 µM (active) in [10].
For `COc1cc2c(cc1OC)-c1cc(=Nc3c(C)cc(C)cc3C)n(C)c(=O)n1CC2`, the Potency entry in test [1], in [2], in test [3], in [5], in test [6] and in test [7] was “inactive” in each case. Also, the Potency entry in test [8] and in test [9] was “inactive” each time. The Potency in test [10] is 21.3 µM (active).
With `CN1Cc2cc(C(=O)N3CCC(C4CCNCC4)CC3)ccc2N[C@@H](CC(=O)O)C1=O`, the Potency entry in test [1], in [2], in [3], in test [5], in test [6] and in [7] was “inactive” each time. Besides, the Potency result in [8] and in test [9] was “inactive” throughout. Further, in test [4], the max response was 0.441%.
With `CC(C)(C)C(=O)C(Oc1ccc(Cl)cc1)n1ccnc1` (centres undefined), the Potency result in test [1], in test [2], in [3], in test [5], in [6] and in [7] was “inactive” in each case. Further, the Potency result in test [8] and in test [9] was “inactive” throughout.
Take `COc1ccc([C@@H]2Sc3ccccc3NC(=O)[C@@H]2O)cc1`: the Potency entry in [1], in [2], in [3], in test [5], in test [6] and in test [7] was “inactive” in each case. Moreover, the Potency result in test [9] is “inactive”.
On to `C/C(=N/NC(=O)c1ccncc1)C(=O)O`, for which the Potency result in test [1], in test [2], in test [3], in test [5], in test [7] and in test [8] was “inactive” each time. Besides, the Potency result in test [10] is “inactive”. Further, in test [4], the max response is 0.452%.
Regarding `COCC(O)CO` (centres undefined), the Potency entry in test [1], in test [2], in test [3], in test [5], in test [6] and in test [7] was “inactive” throughout. The Potency entry in [10] and in [9] was “inactive” each time. Besides, the max response in test [4] was -5.25%.
Take `C[C@@H]1C[C@H]2[C@@H]3CCC4=CC(=O)C=C[C@]4(C)[C@@]3(F)[C@@H](O)C[C@]2(C)[C@@]1(O)C(=O)CO`: the Potency result in test [1], in test [2], in [3], in test [5], in test [6] and in test [7] was “inactive” each time. The Potency entry in test [10] and in test [9] was “inactive” each time.
In the case of `CC(=N\O)/C(C)=N/O`, the Potency entry in test [1], in [2], in [3], in test [5], in [6] and in test [7] was “inactive” each time. Moreover, in [9], the Potency entry was “inactive”. Besides, the max response in [4] is -18.2%.
Turning to `C=CCOC(=O)/C=C\C(=O)OCC=C`, the Potency entry in [1], in test [2], in [3], in [5], in test [6] and in test [7] was “inactive” each time. Moreover, the Potency entry in [8] and in test [10] was “inactive” in each case.
With `C=C(C)C(=O)OCCOC(=O)CC(C)=O`, the Potency result in test [1], in test [2], in test [3], in test [5], in test [6] and in [7] was “inactive” in each case. Moreover, the Potency result in test [8] and in [9] was “inactive” in each case. Moreover, the max response in [4] was 1.19%.
On to `Nc1ccc(S(=O)(=O)O)cc1`, for which the Potency entry in test [1], in test [2], in test [3], in test [5], in test [6] and in test [7] was “inactive” each time. Also, the Potency entry in test [10] and in test [9] was “inactive” each time. For the same compound, the max response in test [4] is 0.165%.
With `c1cc[c]([Bi]([c]2ccccc2)[c]2ccccc2)cc1`, the Potency entry in [1], in [2], in test [3], in test [5], in test [6] and in test [7] was “inactive” throughout.
Consider `CCOCCn1c(C2CCN(CCc3ccc(C(C)(C)C(=O)O)cc3)CC2)nc2ccccc21`, for which the Potency entry in [1], in [2], in test [3], in test [5], in test [7] and in [9] was “inactive” throughout. In test [4], the max response was 0.952%.

The record behind these values is PubChem BioAssay (Tox21).
